Measurements taken from PubChem BioAssay AID1259420 (Broad Institute, 2018).
Where “and” joins values, the source holds several entries; their conditions need not be identical. Identical values can stand only once. Hit rate of the full screen: of about 1,000 compounds, about 250 (25%) were called active. Not shown: some 31% with an inconclusive outcome. These entries were drawn from the full list. Entries with a potency or affinity are not part of this list. Values without a mark were called inactive. No rule for the calls is given here.

Assay: T. gondii intracellular growth, IFN-gamma absent, dose response, cell-based (AID 1259420);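 also: host cells were HeLa; final incubation lasted 72 hours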
Conditions: Toxoplasma gondii growth in host cells, no IFN-gamma

O=C(C[C@H]1CC[C@H]2[C@@H](COC[C@H](O)CN2Cc2ccc(Oc3ccccc3)cc2)O1)N1CCN(c2ccccc2)CC1
max activity (at 19.5 µM unless noted): 19.6%

CCCNC(=O)[C@H]1[C@H](CO)[C@H]2Cn3c(ccc(C4=CCCCC4)c3=O)[C@H]2N1Cc1ccccc1F
max activity (at 19.5 µM unless noted): 26.7%

CCC(=O)N1CC(=O)N2[C@@H](CO)[C@H](c3ccc(C#CCC(C)C)cc3)[C@@H]2C1
max activity (at 19.5 µM unless noted): -4.73% [at 2.6 µM]

Cc1ccccc1-c1ccc(C2[C@@H]3CN(Cc4cncnc4)C[C@H]2N3)cc1 (some centres undefined)
max activity (at 19.5 µM unless noted): -6.61% [at 10 µM]

N#Cc1ccc(-c2ccc(C3[C@@H]4CN(S(=O)(=O)c5ccc(F)cc5)C[C@H]3N4)cc2)cc1 (some centres undefined)
max activity (at 19.5 µM unless noted): 31.5% and 12.6% and 34.4%

N#Cc1ccc(-c2ccc(C3[C@@H]4CN(C(=O)C5CCCCC5)C[C@H]3N4)cc2)cc1 (some centres undefined)
max activity (at 19.5 µM unless noted): 18.4%

COc1cccc(-c2ccc(C3[C@@H]4CN(C(=O)C5CCCCC5)C[C@H]3N4)cc2)c1 (some centres undefined)
max activity (at 19.5 µM unless noted): 23.3%

Cn1cnc(S(=O)(=O)N2C[C@@H]3N[C@H](C2)C3c2ccc(-c3ccccc3F)cc2)c1 (some centres undefined)
max activity (at 2.35 µM): 9.35% | max activity (at 19.5 µM): 18.7%

COc1cc(CN2C[C@@H]3N[C@H](C2)C3c2ccc(-c3ccc(C#N)cc3)cc2)cc(OC)c1 (some centres undefined)
max activity (at 19.5 µM unless noted): 9.2% [at 10 µM]

CS(=O)(=O)N1C[C@@H]2N[C@H](C1)[C@@H]2c1ccc(-c2ccccc2)cc1
max activity (at 19.5 µM unless noted): 14.6% [at 2.6 µM]

COc1cccc(-c2ccc(C3[C@@H]4CN(Cc5ccccn5)C[C@H]3N4)cc2)c1 (some centres undefined)
max activity (at 19.5 µM unless noted): 36.5%

O=C1CC2C(CCN2Cc2ccc(F)cc2)N1CCN1CCOCC1 (centres undefined)
max activity (at 19.5 µM unless noted): -8.01% [at 5 µM]

O=C(Cc1ccccn1)N1CC(=O)N2[C@H](C1)[C@@H](c1ccc(C#CCC3CCCC3)cc1)[C@@H]2CO
max activity (at 19.5 µM unless noted): 30% [at 21 µM]

COC[C@H](N)C(=O)N1CCC(Cc2nnc(SC)n2C)CC1
max activity (at 19.5 µM unless noted): 7.97% [at 0.16 µM]

CCCNC(=O)[C@@H]1[C@@H](CO)[C@@H]2Cn3c(ccc(/C=C/c4ccccc4)c3=O)[C@@H]2N1CC1CC1
max activity (at 19.5 µM unless noted): -5.81% [at 10 µM]

O=S(=O)(c1ccc(F)cc1)N1C[C@@H]2N[C@H](C1)C2c1ccc(/C=C/c2ccccc2)cc1 (some centres undefined)
max activity (at 19.5 µM unless noted): 27.1%

CCCNC(=O)N1C[C@@H]2N[C@H](C1)C2c1ccc(-c2cccc(F)c2)cc1 (some centres undefined)
max activity (at 19.5 µM unless noted): 16.2% [at 21 µM]

C/C=C/c1ccc(C2[C@@H]3CN(S(=O)(=O)c4cccc(OC)c4)C[C@H]2N3)cc1 (some centres undefined)
max activity (at 19.5 µM unless noted): -10.6% [at 0.16 µM]

Cc1cccc(-c2ccc(C3[C@@H]4CN(C(=O)Nc5ccc(F)cc5)C[C@H]3N4)cc2)c1 (some centres undefined)
max activity (at 19.5 µM unless noted): 30.6% [at 10 µM]

COCC#Cc1ccc([C@@H]2[C@H]3CN(C(=O)NC4CCCC4)CCCCN3[C@H]2CO)cc1
max activity (at 19.5 µM unless noted): 30.5%

O=C(NC1CCCC1)N1CCCCN2[C@H](CO)[C@@H](c3ccc(-c4cccnc4)cc3)[C@H]2C1
max activity (at 19.5 µM unless noted): 9.08% [at 0.038 µM]

O=C(c1cccc(F)c1)N1CCCCN2[C@H](C1)[C@@H](c1ccc(C#CC3(O)CCCC3)cc1)[C@@H]2CO
max activity (at 19.5 µM unless noted): 13.2%

O=C(Nc1cccc(F)c1)N1CCCCN2[C@H](C1)[C@@H](c1ccc(C#Cc3cccnc3)cc1)[C@@H]2CO
max activity (at 0.3 µM): -7.31% | max activity (at 19.5 µM): -13.4%

CC(C)CC#Cc1ccc([C@@H]2[C@@H](CO)N3CCCCN(C(=O)Nc4ccccc4)C[C@@H]23)cc1
max activity (at 19.5 µM unless noted): 7.18% [at 2.6 µM]

O=C(Nc1cccc(F)c1)N1CCCCN2[C@H](CO)[C@@H](c3ccc(C#Cc4cccnc4)cc3)[C@@H]2C1
max activity (at 19.5 µM unless noted): 5.46% [at 5 µM]

O=C(NC1CCCC1)N1CCCCN2[C@@H](CO)[C@H](c3ccc(-c4cccnc4)cc3)[C@@H]2C1
max activity (at 19.5 µM unless noted): 11.1% [at 2.6 µM]

O=C(c1cccc(F)c1)N1CCCCN2[C@H](C1)[C@H](c1ccc(C#CC3(O)CCCC3)cc1)[C@@H]2CO
max activity (at 10 µM): -12.3% | max activity (at 21 µM): -8.26%

CNc1ncc(CN(C)C(=O)c2csc(C)n2)cn1
max activity (at 19.5 µM unless noted): -6.03% [at 5 µM]

Cc1cnc(N2C[C@@H](c3ccccc3)[C@@]3(CCNC3=O)C2)nc1
max activity (at 19.5 µM unless noted): 67.2%

CC1(C)C2CCC1(CS(=O)(=O)O)C(=O)/C2=C\c1ccc(/C=C2/C(=O)C3(CS(=O)(=O)O)CCC2C3(C)C)cc1
max activity (at 19.5 µM unless noted): 5.44%

Fc1ccccc1-c1ccc(C2[C@H]3CNC[C@@H]2N3CC2CC2)cc1 (some centres undefined)
max activity (at 19.5 µM unless noted): 11.6%

CC(=O)O[C@H]1C[C@@H](OC(C)=O)C(C)(C)C2C[C@@H](OC(C)=O)[C@@]3(C)C4=CC(=O)O[C@@H](c5ccoc5)[C@]4(C)CCC3[C@]21C (some centres undefined)
max activity (at 19.5 µM unless noted): -6.69% [at 0.16 µM]

O=C(C[C@@H]1CC[C@@H]2[C@H](COC[C@H](O)CN2C(=O)c2cc(Cl)cc(Cl)c2)O1)N1CCc2ccccc2C1
max activity (at 19.5 µM unless noted): 9.95%

C/C=C/c1ccc(C2[C@@H]3CN(Cc4cccc(OC)c4)C[C@H]2N3)cc1 (some centres undefined)
max activity (at 19.5 µM unless noted): 25.8% [at 1.2 µM]

O=C(Nc1cccc(F)c1)N1CCCCN2[C@H](C1)[C@H](c1ccc(C#Cc3cccnc3)cc1)[C@@H]2CO
max activity (at 19.5 µM unless noted): -11.5% [at 21 µM]

O=C(Nc1cccc(F)c1)N1CCCCN2[C@@H](CO)[C@@H](c3ccc(C#Cc4cccnc4)cc3)[C@@H]2C1
max activity (at 19.5 µM unless noted): 16.4% [at 0.6 µM]

CC(C)CCN1Cc2c(C(=O)Nc3cccc(F)c3)ncn2-c2ccccc2S1(=O)=O
max activity (at 19.5 µM unless noted): 27% [at 10 µM]

COc1ccccc1NC(=O)N1CC(=O)N2[C@H](C1)[C@@H](c1ccc(C#CC(C)C)cc1)[C@@H]2CO
max activity (at 19.5 µM unless noted): -5.1% [at 5 µM]

N#Cc1ccc(-c2ccc([C@@H]3[C@H]4CNC[C@@H]3N4Cc3ccc4c(c3)OCO4)cc2)cc1
max activity (at 19.5 µM unless noted): 27.3% [at 10 µM]

OC[C@@H]1Nc2ccc(C#Cc3ccc(F)cc3)cc2[C@@H]2[C@H]1CCN2Cc1ccc2c(c1)OCO2
max activity (at 19.5 µM unless noted): 6.67% [at 1.2 µM]

O=C(c1ccc2c(c1)OCO2)N1CC[C@@H]2[C@H](CO)Nc3ccc(C#Cc4ccccc4)cc3[C@@H]21
max activity (at 19.5 µM unless noted): 15.9%
